# Screening results (PubChem BioAssay)
# KB-3-1 tox – qHTS assay for MDR1-selective chemotherapeutics: Primary screen using the parental adenocarcinoma cell KB-3-1 | 400,000 compounds, 1.4% hits | Potency, µM (titrated, usually from 46.1 µM), hits mostly cytotoxic | KB-3-1 viability, CellTiter-Glo ATP luminescence, 72 h; also: nearly all actives have a fitted effect of over 60% in size
#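 Parental KB-3-1 adenocarcinoma cells in phenol-red-free DMEM with 10% FBS were pin-treated with compounds at several concentrations, incubated 72 h at 37 °C, and viability read by CellTiter-Glo luminescence; concentration-effect curves were fitted after normalization.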
# HT1080-NT tox – qHTS for induction of synthetic lethality in tumor cells producing 2HG: qHTS for the HT-1080-NT fibrosarcoma cell line. HT-1080-NT fibrosarcoma viability, CellTiter-Glo ATP luminescence, 48 h. Potency, µM (titrated, usually from 46.1 µM), usual class: cytotoxic. 360,000 compounds, 1.6% hits;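 also: NT is the 2HG producing partner of a matched IDH1 knockdown line; nearly all actives have a fitted effect of over 55% in size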
#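 Fibrosarcoma NT cells, 750 per well in 5% FBS RPMI, were exposed to compound for 48 hours. Viability: CellTiter-Glo luminescence.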
# HepG2 tox – qHTS for Inhibitors of TGF-b: Cytotox Counterscreen. AID 588856, 2011. Potency, µM (doses to about 46.1 µM), actives largely listed as cytotoxic. 410,000 compounds, 0.76% hits. HepG2 CAGA-GFP viability, ATP luminescence, 18 h
#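 HepG2 CAGA-GFP cells (1000/well, DMEM with 1% FBS) received compound, then TGF-beta at 500 pg/mL final, and were incubated 18 hours at 37 degrees C. Viability was read by CellTiter-Glo luminescence. Media-only wells were set as complete cell-killing and DMSO as no toxicity.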
# TGFb inhibitor – qHTS for Inhibitors of TGF-b | HepG2 CAGA-GFP TGF-b/SMAD3 reporter, GFP fluorescence, 18 h; TGF-beta stimulated, 500 pg/mL final | Potency, µM (doses to about 46.1 µM), most hits filed as inhibitors | 410,000 compounds, 1.2% hits; also: nearly all actives have a fitted effect of over 65% in size
#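 Inhibition was scored as loss of TGF-beta-induced (500 pg/mL final, 18 hours, 37 degrees C) GFP in HEPG2 cells carrying a CAGA-GFP reporter, in DMEM with 1% FBS. Well GFP was summed per cell; Activity was normalised to unstimulated and stimulated DMSO wells, then concentration-response fitting.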
# KB-V1 cytotox – qHTS assay for MDR1-selective chemotherapeutics: Primary screen using the drug-selected MDR subline cells KB-V1; 400,000 compounds, 3.4% hits; AID 1347076, 2019; Potency, µM (top dose mostly 46.1 µM), actives largely listed as cytotoxic; KB-V1 MDR cells viability, CellTiter-Glo, 72 h; also: nearly all actives have a fitted effect of over 60% in size
#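 KB-V1, DMEM (no phenol red) + 10% FBS; cpd pin-transferred, titration series; 72 h, 37 degrees C; CellTiter-Glo, luminescence. Data normalized, curve-fit.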
# HT1080 IDH1KD tx – qHTS for induction of synthetic lethality in tumor cells producing 2HG: qHTS for the HT-1080-IDH1KD cell line. HT-1080 IDH1 knockdown viability, ATP luminescence, 48 h. Potency, µM (highest dose often 46.1 µM), most hits filed as cytotoxic. 360,000 compounds, 2% hits. AID 686971, 2013
#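 Cytotoxicity counter-line: IDH1KD HT-1080, 48 h, CellTiter-Glo. Curves classed by r2, magnitude and activity.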
# Numbers stand for hits; i = inactive; ? = inconclusive; nt = not tested or not shown; ! = a repeat was not active; [ ] = remark or other dose. The list is not random: actives were taken first. Their share in the collection is about 6.6%. Calls follow the shape of the dose curve; as a rule, active = well fitted curve in the direction sought with a large enough effect; inconclusive = small, poorly fitted or top-dose-only effect, or another doubt; inactive = no such curve, though single readings can be large; an effect the other way counts as inactive or inconclusive.
SMILES,KB-3-1 tox,HT1080-NT tox,HepG2 tox,TGFb inhibitor,KB-V1 cytotox,HT1080 IDH1KD tx
O=[N+]([O-])c1ccc(N2CCN(S(=O)(=O)c3ccccc3)CC2)c2cccnc12,i,i,i,i,8.2µM,i
CCCCCCCCCCCCOC(=O)N1CCN(/[N+]([O-])=N/Oc2ccc([N+](=O)[O-])cc2[N+](C)=O)CC1,nt,nt,i,i,nt,nt
Cc1cc(/C=C/c2c(C)cnc3ccccc23)ccc1N(C)C,?,nt,i,?,16.4µM,nt
CC(=Nc1ccccc1)c1sc2ccccc2c1O,i,i,i,i,21µM,i
CC(O)(c1ccc(F)c(F)c1)c1nc(-c2ccc(S(C)(=O)=O)cc2)cs1 (centres undefined),?,i,i,i,20.6µM,?
CCOC(=O)c1c(NC(=O)C2c3ccccc3Oc3ccccc32)sc(C(C)=O)c1C,i,i,i,i,?,i[9.24 µM]
Cc1ccc2oc(C(=O)Nc3ccc(S(=O)(=O)Nc4nccc(C)n4)cc3)cc(=O)c2c1,i,nt,i,i,i,nt
COc1cccc(C(=O)Nc2ncc3c(n2)CC(c2ccc(OC)cc2OC)CC3=O)c1 (centres undefined),?,7.94µM,i,?,5.17µM,7.94µM
COC(=O)c1c(NC(=O)C2c3ccccc3Oc3ccccc32)sc(C)c1C,i,i,i,i,?,i[9.24 µM]
Cc1cn2c(=O)cc(COc3ccc(NC(=O)COc4ccccc4)cc3)nc2s1,i,nt,i,?,i,nt
O=C1NC[C@H](Cc2ccccc2)N(C[C@H]2CCCN2C[C@H](Cc2ccccc2)N2C[C@H](Cc3ccccc3)N(CC3CCCCC3)C(=O)C2=O)C1=O,i,?,7.08µM,?,i,?
COc1ccccc1CNC(=O)CCCN1C(=O)CSc2c1c(C)nn2-c1ccccc1,i,nt,i,i,i,nt
NS(=O)(=O)c1ccc(CNS(=O)(=O)c2cccc3nonc23)cc1,i,i,6.3µM,i,i,i
O=C(Nc1ccccc1C(=O)NCc1ccccc1)c1ccccc1Br,i,i,i,i,?,i
Cc1ccc(-c2csc(=S)n2CC(=O)OCC(=O)NCc2ccco2)cc1,i,i,i,i,?,i
CC(=O)Nc1nc(C)c(-c2csc(Nc3ccc(O)cc3)n2)s1,8.2µM,?,i,i,i,18µM
COc1ccc(-c2noc(CSc3nnc(Cc4ccccc4)n3-c3cccc(C)c3)n2)cc1,i,nt,i,?,i,nt
OC[C@H]1O[C@@H](c2nc3ccc(-c4nc(-c5ccc(Br)cc5)no4)cc3[nH]2)C[C@@H]1O,i,18µM,i,i,i,18µM
Cc1ccc(Cn2ccc(NC(=O)c3nn(C)cc3[N+](=O)[O-])n2)cc1,?,?,i,?,10µM,?
CCCCNC(=O)c1sc2nc(C)cc(COC)c2c1-n1cccc1,i,i,i,?,5.17µM,i
O=C(CCS(=O)(=O)c1ccccc1)Nc1ccc(N2CCN(Cc3ccccc3)CC2)cc1,i,i,i,i,?,i
Cc1cccc(-n2ncc3c(NCc4ccccc4)ncnc32)c1,3.3µM,?,i,?,6.5µM,18µM
CC(C)C(C(=O)Nc1ccncc1)c1ccc(Cl)cc1 (centres undefined),i,i,i,?,i,?
COc1ccc(COCC(O)CN(Cc2ccco2)Cc2ccccc2O)cc1 (centres undefined),i,i,i,i,21µM,i
Cc1ccc(C(=O)CN(Cc2ccccc2)C2=NCCS2)cc1,i,i,i,?,16µM,i
SMILES,KB-3-1 tox,HT1080-NT tox,HepG2 tox,TGFb inhibitor,KB-V1 cytotox,HT1080 IDH1KD tx
Cc1cc(S(=O)(=O)N2CCC(N3CCCCC3)CC2)ccc1-n1cnnn1,i,i,i,i,i,i
CCOc1ccc(CNC(=O)c2ccc3c(c2)nc2n3CCCCC2)cc1,nt,nt,i,?,nt,nt
CN(C)CCCNc1cc(N2CCN(C3CCCCC3)CC2)c2noc3c2c1C(=O)c1ccccc1-3,i,nt,16µM,i,?,nt
COc1cccc(NC(=O)c2cc3c(=O)n(Cc4cccnc4)ccc3nc2C)c1,i,nt,i,i,i,nt
Cc1oc2ccc(O)c(CN3CCCC3)c2c1C(=O)Nc1ccc(C(C)C)cc1,i,nt,i,?,i,nt
O=Cc1c(Cl)nc2ccccn2c1=O,i,?,0.562µM,?,?,?
CCCn1c(CC)nc([N+](=O)[O-])c1S(=O)(=O)c1ccccc1,?,?,11µM,?,i,?
COc1ccc(C2OC(=O)CC2C(=O)NC2CCCC(C)C2C)cc1OC (centres undefined),i,i,i,i,?,i
CCCCNC(=O)[C@@H]1CC=C[C@@H]2CCN(CCCC)C(=O)[C@@H]21,i,nt,i,i,i,nt
Cc1ccccc1S(=O)(=O)Cc1ccc(C(=O)N2CCN(c3cccc(Cl)c3)CC2)o1,4.1µM,nt,i,i,4.6µM,nt
Cc1cc(C)c(-n2c(SCCS(=O)(=O)c3ccc(F)cc3)n[nH]c2=O)c(C)c1,i,?,i,i,i,18.4µM
Cc1ccc(Cl)cc1N1CCN(C(=O)CSc2ccsc2[N+](=O)[O-])CC1,i,i,i,i,5.2µM,i
COc1ccc(OC)c(/C=C/C(=O)Nc2ccc3c(c2)CCC3)c1,i,i,i,i,16µM,i
Cc1ccc(OCc2cc(=O)n3c4c(sc3n2)CCCC4)cc1C,i,nt,i,i,i,nt
Cn1c(CN2CCCCC2)nc2cc(NC(=O)c3ccccc3Cl)ccc21,?,i,i,i,14.6µM!,?
COc1cc2ncc3c(-c4ccccc4)nn(CC(=O)NC4CCCCC4)c3c2cc1OC,i,nt,i,i,i,nt
CCOC(=O)c1c(C)oc2ccc(NS(=O)(=O)c3ccc(C(=O)O)cc3)cc12,i,i,i,i,i,i
Cc1cc(NS(=O)(=O)c2ccccc2)c(C)c(Cl)c1O,?,i,i,i,20.6µM,i
Oc1c(N=NC(=S)Nc2ccccc2F)c2ccccc2n1Cc1cccc(Cl)c1,6.51µM,?,i,i,i,i
O=C1CCCN1c1ccc(S(=O)(=O)N2CCC(c3ccccc3)CC2)cc1,i,i,i,?,2.6µM,i
CCOC(=O)C(C)Oc1cccc2c(=O)n(CC(=O)Nc3ccc(OC)cc3)ccc12 (centres undefined),i,i,i,i,?,i
CC(=O)c1c(C)n(-c2ccccc2)c2ccc(O)cc12,i,i,i,i,?,i
CCCOc1ccc(NC(=O)CC2C(=O)N(c3ccccc3)C(=O)N2Cc2ccc(F)cc2)cc1 (centres undefined),nt,nt,i,10µM,nt,nt
CC(C)N(c1ccccc1)c1ccc(NC(=O)C2CCCO2)cc1 (centres undefined),i,i,i,?,21µM,i
O=C(Nc1ccccc1-c1ccccc1)c1ccccc1Br,i,i,i,i,?,?
